Reference: the supplement of paper PMC12340641
Structures can show the parent of a compound that is named as a salt.

Each compound was assayed on HEK293FT dCK*-IKZF1 (assay: relative growth recovery (pomalidomide 10 uM = 100%, DMSO = 0%); higher = more growth rescue (IKZF1 fusion degradation)). Details: compound concentration: 5 uM; AraC concentration: 0.3 uM; overnight pretreatment + 4 days AraC.
In short: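 HEK293FT cells stably expressing an engineered deoxycytidine kinase–IKZF1 fusion were seeded at 300 per well in 384-well plates and given 5 μM compound 2 h later. After overnight incubation at 37 °C, a nucleoside suicide substrate at 0.3 μM was added with medium for 4 days, and on day 5 Hoechst 33342-stained nuclei were counted by whole-well imaging. Growth recovery was normalised per plate between a reference degrader and vehicle, set to 100% and 0% respectively, and the values are means of duplicates run on different days.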

| SMILES | relative growth recovery [%] |
| --- | --- |
| CN1CCC(=C2c3ccccc3Sc3ccccc32)CC1 | -1.33 |
| O=c1oc2c(O)c(O)cc3c(=O)oc4c(O)c(O)cc1c4c23 | -3 |
| CNC(=O)Nc1ccc(-c2nc(N3CC4CCC(C3)O4)c3cnn(C4CCC5(CC4)OCCO5)c3n2)cc1 | -13.5 |
| CC1(C)Oc2ccc(C#N)cc2[C@@H](N2CCCC2=O)[C@@H]1O.CC1(C)Oc2ccc(C#N)cc2[C@H](N2CCCC2=O)[C@H]1O [levcromakalim] | -0.84 |
| COc1cc([C@@H]2c3cc4c(cc3C(O[C@@H]3O[C@@H]5CO[C@@H](c6cccs6)OC5[C@H](O)[C@H]3O)C3COC(=O)[C@@H]32)OCO4)cc(OC)c1O (stereo partly drawn) | -13.1 |
| O=C1C=CC(=O)C2=C1C1c3ccccc3C2c2ccccc21 | -0.735 |
| CCCC(=O)C1CCN(c2ncnc3c2CN(C(=O)c2ccc(-c4ccccc4)cc2)CC3)CC1 | 4.94 |
| C/C(=N\NC(=S)N1CCC1)c1ccccn1 | -12.9 |
| COc1cnc(NS(=O)(=O)c2ccc(N)cc2)nc1 | -3.84 |
| C[C@H]1O[C@@H](n2cc(F)c(=O)[nH]c2=O)[C@H](O)[C@@H]1O | 0.84 |
| NC(=O)Nc1sc(-c2ccc(F)cc2)cc1C(N)=O | -9.27 |
| O=C1Nc2ccc(I)cc2/C1=C/c1cc(Br)c(O)c(Br)c1 | -2.06 |
| COc1cc(/C=C/C(=O)CC(=O)/C=C/c2ccc(O)c(OC)c2)ccc1O [Curcumin] | -6.48 |
| CCN(CC)c1ccc(C(=C2C=CC(=[N+](CC)CC)C=C2)c2ccccc2)cc1 [Brilliant Green] | -14.4 |
| NC1CC(O[C@H]2C[C@@]([C@@](C)=O)(O)CC3=C2C(O)=C5C(C(C4=CC=CC(OC)=C4C5=O)=O)=C3O)OC(C)C1O (stereo partly drawn) [daunorubicin] | -14.9 |
| O=S(=O)(O)CCSSCCS(=O)(=O)O | 0.365 |
| C/C=C(/C(=C/C)c1ccc(O)cc1)c1ccc(O)cc1 [dienestrol] | -1.6 |
| CN(Cc1cnc2nc(N)nc(N)c2n1)c1ccc(C(=O)NC(CCC(=O)O)C(=O)O)cc1 (stereo not drawn) [Methotrexate] | -9.97 |
| CCc1nc(N)nc(N)c1-c1ccc(Cl)cc1 | -0.245 |

| SMILES | relative growth recovery [%] |
| --- | --- |
| CN(C)C(=O)C(CCN1CCC(O)(c2ccc(Cl)cc2)CC1)(c1ccccc1)c1ccccc1 [Loperamide HCl] | -1.04 |
| CCOC(=O)C1=C(C)NC(C)=C(C(=O)OC)C1c1cccc(Cl)c1Cl (stereo not drawn) | -1.19 |
| CSCC1CN(/N=C/c2ccc([N+](=O)[O-])o2)C(=O)O1 (stereo not drawn) [Nifuratel] | -1.79 |
| O=c1c(O)c(-c2ccc(O)c(O)c2)oc2cc(O)cc(O)c12 [quercetin] | -2.98 |
| O=C(/C=C/c1ccc(O)cc1)c1ccc(O)cc1O [Isoliquiritigenin] | -1.02 |
| CCC1(O)CC2CN(CCc3c([nH]c4ccccc34)[C@@](C(=O)OC)(c3cc4c(cc3OC)N(C=O)C3[C@]45CCN4CC=C[C@@](CC)([C@@H](OC(C)=O)[C@]3(O)C(=O)OC)[C@H]45)C2)C1 (stereo partly drawn) [Vincristine sulfate] | -11.8 |
| NC(=O)N/N=C/c1ccc(Oc2ccc(F)cc2)cc1 | -1.07 |
| CCc1c2c(nc3ccc(OC(=O)N4CCC(N5CCCCC5)CC4)cc13)-c1cc3c(c(=O)n1C2)COC(=O)[C@]3(O)CC [Irinotecan HCl] | -15.1 |
| COC(=O)Nc1nc2cc(C(=O)c3ccccc3)ccc2[nH]1 [Mebendazole] | -10.7 |
| CCCCc1ccc2[nH]c(NC(=O)OC)nc2c1 [parbendazole] | -11.7 |
| CCCCCCCC/C=C\CCCCCCCC(=O)NCCO [oleoylethanolamide] | 1.78 |
| CCN(CC)CCCC(C)Nc1nc(C)cc(Nc2ccc3nc(C)cc(N)c3c2)n1 (stereo not drawn) | 0.345 |
| CN1CCN(CCCN2c3ccccc3Sc3ccc(C(F)(F)F)cc32)CC1 [Trifluoperazine  HCl] | 3.73 |
| c1ccc(C2(c3ccccc3)CC2=C2NCCN2)cc1 [cibenzoline] | -0.4 |
| COc1ccc2cc1Oc1ccc(cc1)C[C@H]1c3cc(c(OC)cc3CCN1C)Oc1c(OC)c(OC)cc3c1[C@H](C2)N(C)CC3 [Tetrandrine (Fanchinine)] | -3.42 |
| Clc1ccc(CSC(Cn2ccnc2)c2ccc(Cl)cc2Cl)cc1 (stereo not drawn) [Sulconazole Nitrate] | -2.21 |
| CC[C@@]1(O)C(=O)OCc2c1cc1n(c2=O)Cc2cc3c(CN(C)C)c(O)ccc3nc2-1 [Topotecan (Hydrochloride)] | -15.9 |
| C[C@H](NCc1ccc(OCc2ccccc2F)cc1)C(N)=O [priralfinamide] | -2.81 |
| CN1C(=O)/C(=C2/C(=O)Nc3ccccc32)c2ccccc21 [Meisoindigo] | -3.15 |
